Measurements as given in the supplement of paper PMC11219838.
Values without a mark were called inactive.

Legend:
Conditions in all cases: 60 µM; 5 days; temperature: 20 °C
Meloidogyne hapla J2 = test: proportion of mobile M. hapla J2 relative to DMSO control (fraction of DMSO control); higher = more viable, less nematicidal, active = 0.7 or less
Outline: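 About 25 M. hapla J2 were added per 96-well well in distilled water, and compound was pinned to 60 µM final (0.6% v/v DMSO). Sealed plates were shaken at 200 rpm for 5 days at 20 °C, then 2 µL 1 M NaOH was added before microscopic mobility scoring. Mobility was divided by the mean of eight DMSO wells on the same plate, and two biological replicates were averaged.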

Ditylenchus dipsaci = test: proportion of mobile D. dipsaci (mixed stage) relative to DMSO control (fraction of DMSO control); higher = more viable, less nematicidal, active = 0.86 or less; extreme values may be limits of the assay
Outline: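 D. dipsaci were grown on pea plants in Gamborg B-5 agar and extracted through a filter funnel into water, and about 20 worms were added per 96-well well in distilled water. Compound was pinned to 60 µM final (0.6% v/v DMSO), and sealed plates were shaken at 200 rpm for 5 days at 20 °C. After 2 µL 1 M NaOH was added, mobile worms were scored microscopically. Mobility was expressed relative to DMSO controls and averaged over two biological replicates.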

[1] = test system: Caenorhabditis elegans dauer (daf-2(e1370)); test: proportion of mobile C. elegans dauer larvae relative to DMSO control (fraction of DMSO control); higher = more viable, less nematicidal, active = 0.63 or less; extreme values may be limits of the assay
Outline: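 Compound was added by pinning to 60 µM final, giving 0.6% v/v DMSO, in 96-well plates containing about 20 C. elegans dauers per well in liquid NGM. These dauers came from synchronized larvae held on MYOB plates with E. coli OP50 for 48 h at 25 °C. Plates were sealed and shaken at 200 rpm at 20 °C for 5 days. Under a dissection microscope, the proportion of mobile worms was scored relative to DMSO wells, and two biological replicates were averaged.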

| Compound | proportion of mobile M. hapla J2 (Meloidogyne hapla J2) | proportion of mobile D. dipsaci (Ditylenchus dipsaci) | proportion of mobile C. elegans dauer larvae [1] |
| --- | --- | --- | --- |
| Cc1nc(CSc2nnc(-c3ccc(Cl)cc3)o2)cs1 | 0.947 | 1 | – |
| Cc1cc(OCc2nc(-c3cccnc3)no2)cc(C)c1Br | 1.05 | 1 | – |
| CC(=O)Nc1ccc(-c2nnc(SCc3ccccc3)o2)cc1 | 0.954 | 1 | – |
| Fc1ccc(OCc2nc(-c3ccc(Cl)cc3)no2)cc1 | 1.1 | 1 | 1 |
| CCOc1cc(-c2nc(-c3ccc(OC)cc3)no2)cc(OCC)c1OCC | 0.998 | 1 | – |
| Cc1ccccc1OCc1nc(-c2cccc(C(F)(F)F)c2)no1 | 0.946 | 1 | – |
| Cc1cc(OCc2nc(-c3ccncc3)no2)ccc1Cl | 0.921 | 1 | – |
| Fc1ccc(-c2nc(-c3ccc(Cl)cc3)no2)cc1 | 0.919 | 1 | – |
| c1ccc2c(-c3nc(-c4ccncc4)no3)cccc2c1 | 0.917 | 1 | – |
| COc1ccc(CCC(=O)Nc2ccc(-c3noc(COc4ccccc4C)n3)cc2)cc1 | 0.898 | 1 | – |
| Cc1cc(OCc2nc(-c3ccncc3)no2)cc(C)c1Cl | 0.78 | 1 | – |
| Cc1ccccc1CSc1nnc(-c2ccccc2Cl)o1 | 0.888 | 1 | – |
| Cc1ccc(NC(=O)CSc2nnc(-c3ccccc3)o2)cc1F | 1.02 | 1 | 1 |
| FC(F)(F)c1cccc(-c2noc(-c3cccnc3)n2)c1 | 0.813 | 0.914 | – |
| Fc1ccc(CSc2nnc(-c3ccccn3)o2)cc1 | 0.846 | 1 | – |
| CC(C)(Oc1ccc(Cl)cc1)c1nc(-c2ccncc2)no1 | 0.91 | 1 | – |
| CC(=O)Nc1ccc(NC(=O)c2ccccc2-c2nc(-c3ccccc3Cl)no2)cc1 | 0.866 | 1 | – |
| Ic1ccc(CSc2nnc(-c3ccco3)o2)cc1 | 0.872 | 1 | – |
| CCOc1ccccc1-c1nc(-c2ccc(F)cc2)no1 | 1.06 | 1 | – |
| COc1cccc(-c2noc(COc3ccccc3C)n2)c1 | 0.861 | 1 | – |
| Cc1cccc(-c2noc(COc3ccc(Br)cc3)n2)c1 | 0.882 | 1 | – |
| COc1ccc(-c2noc(COc3ccccc3C)n2)cc1 | 1.03 | 1 | – |

| Compound | proportion of mobile M. hapla J2 (Meloidogyne hapla J2) | proportion of mobile D. dipsaci (Ditylenchus dipsaci) | proportion of mobile C. elegans dauer larvae [1] |
| --- | --- | --- | --- |
| c1coc(-c2nc(-c3cccs3)no2)c1 | 1.01 | 1 | – |
| CCc1ccc(C(=O)Nc2ccccc2-c2nc(-c3ccncc3)no2)cc1 | 1 | 1 | – |
| Cc1ccc(C)c(-c2nc(-c3ccc(Cl)cc3)no2)c1 | 0.93 | 1 | – |
| COc1cccc(-c2nnc(SCc3ccccc3)o2)c1 | 0.985 | 1 | – |
| Clc1ccccc1-c1nc(-c2ccc3c(c2)OCO3)no1 | 0.983 | 1 | – |
| COc1ccc(-c2noc(-c3ccccc3Br)n2)cc1 | 0.765 | 1 | – |
| Cc1ccc(OCc2nc(-c3ccccc3Cl)no2)c(C)c1 | 1 | 1 | – |
| Brc1ccccc1-c1nc(-c2ccncc2)no1 | 0.995 | 1 | – |
| Cc1ccccc1OCc1nc(-c2ccc(F)cc2)no1 | 0.909 | 1 | – |
| Cc1nnc(CSc2nnc(-c3ccc(Cl)cc3)o2)o1 | 0.926 | 1 | – |
| COc1ccc(CCC(=O)Nc2ccc(-c3noc(-c4ccc(F)cc4)n3)cc2)cc1 | 0.746 | 1 | – |
| COc1ccc(NC(=O)CSc2nnc(-c3ccc(Br)cc3)o2)cc1 | 1.02 | 1 | – |
| c1ccc(COc2cccc(-c3nc(-c4cccnc4)no3)c2)cc1 | 0.854 | 1 | – |
| COc1ccc(-c2nc(-c3ccc(Cl)cc3)no2)cc1 | 1 | 1 | – |
| Fc1cccc(-c2nc(-c3cccnc3)no2)c1 | 1.08 | 1 | – |
| Cc1cccc(-c2noc(-c3ccc(Cl)cc3)n2)c1 | 1.05 | 1 | – |
| Clc1ccc(-c2noc(COc3ccccc3Cl)n2)cc1 | 0.891 | 1 | – |
| COc1ccc(-c2nnc(SCc3cccc(C#N)c3)o2)cc1 | 0.785 | 1 | – |
| O=C(Nc1cccc(-c2noc(-c3cccnc3)n2)c1)c1cccs1 | 0.999 | 1 | – |
| COc1ccc(-c2nnc(SCc3ccc(Cl)cc3Cl)o2)cc1 | 1.04 | 1 | – |
| Cc1ccccc1-c1nnc(SCc2ccccc2Cl)o1 | 0.863 | 1 | – |
